From PubChem BioAssay (EPA / NIEHS)
Where a structure was tested more than once in an assay, its records may differ in their call. The source made the active and inactive calls. The calls were made as follows: active = hit-call score of the fitted dose curve at least 0.9, where 1 is the maximum; inactive = score below 0.9.

How the values were obtained:
[1] = molecular target: Bile acid receptor (Homo sapiens) (UniProt Q96RI1); experiment: ATG_IR1_CIS: Attagene CIS-FACTORIAL HepG2 Assay for human Nuclear Receptor Subfamily 1 Group H Member 4 (NR1H4), IR1 submotif (AID 2282946); conditions: IR1 reporter transcription, actives raise or lower the signal
Chain of Bile acid receptor (Homo sapiens) (Q96RI1 whole entry, looked up): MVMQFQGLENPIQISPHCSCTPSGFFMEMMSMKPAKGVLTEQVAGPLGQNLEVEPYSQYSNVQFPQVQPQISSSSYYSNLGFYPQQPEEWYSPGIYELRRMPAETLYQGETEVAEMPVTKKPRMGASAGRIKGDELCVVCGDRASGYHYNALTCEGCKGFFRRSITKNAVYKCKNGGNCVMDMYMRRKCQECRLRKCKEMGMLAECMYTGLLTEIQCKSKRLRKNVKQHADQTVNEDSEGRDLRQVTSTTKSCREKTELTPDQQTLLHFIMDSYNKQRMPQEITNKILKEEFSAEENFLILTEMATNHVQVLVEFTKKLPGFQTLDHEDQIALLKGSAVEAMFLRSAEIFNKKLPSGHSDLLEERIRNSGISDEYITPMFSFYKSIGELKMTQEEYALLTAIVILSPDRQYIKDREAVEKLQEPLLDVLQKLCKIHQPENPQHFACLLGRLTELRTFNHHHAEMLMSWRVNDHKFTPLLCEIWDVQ
Procedure, shortened: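 HepG2 cells transiently transfected with multiplexed cis-element reporter units read endogenous transcription factor activity. After 24 h compound exposure, reporter mRNA was quantified by RT-PCR, fluorescent labelling, HpaI digestion and capillary electrophoresis; bidirectional fitting versus DMSO baseline.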

[2] = ATG_GRE_CIS: Attagene CIS-FACTORIAL HepG2 Assay for human Glucocorticoid Response Elements (GRE) (AID 2282947); conditions: HepG2 GRE cis-reporter, Attagene multiplex mRNA; actives raise or lower the signal
Procedure, shortened: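 Reporter transcripts read by RT-PCR with capillary electrophoresis fluorescence after a 24 h chemical exposure of HepG2 cells transiently transfected with multiple cis-element reporter units. Gain or loss fitted against DMSO.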

[3] = ATG_ISRE_CIS: Attagene CIS-FACTORIAL HepG2 Assay for human Interferon Regulatory Factor 1 (IRF1) binding to an Interferon-Stimulated Response Element (ISRE) (AID 2282948); conditions: HepG2 ISRE cis-reporter (Attagene), mRNA transcription readout; actives raise or lower the signal
Procedure, shortened: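 Multiplexed mRNA reporter readout in human liver HepG2 cells: cis-element-driven reporters transfected, compound added for 24 h, transcripts amplified, fluorescently labelled and sized by capillary electrophoresis; curve fitting bidirectional against DMSO.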

[4] = ATG_M_32_CIS: Attagene CIS-FACTORIAL HepG2 Assay for M32 Transcription Factor (Internal Marker) (AID 2282949); conditions: HepG2 Attagene cis-factorial M32 reporter, mRNA; actives raise or lower the signal;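 also: background control marker of the multiplexed CIS panel rather than a real target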
Procedure, shortened: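 HepG2 transfectants (cis-regulated reporter transcription units) dosed 24 h. Reporter mRNA by RT-PCR plus CE, analysed as gain or loss relative to DMSO.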

[5] = ATG_M_06_CIS: Attagene CIS-FACTORIAL HepG2 Assay for M06 Transcription Factor (Internal Marker) (AID 2282950); conditions: HepG2 Attagene CIS-FACTORIAL M06 internal marker reporter; actives raise or lower the signal
Procedure, shortened: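 Internal background marker within multiplexed cis-reporter HepG2 system. Cells transiently transfected, dosed 24 h; reporter mRNA measured by RT-PCR, HpaI digestion and capillary electrophoresis. Bidirectional fit relative to DMSO.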

[6] = molecular target: Hypoxia-inducible factor 1-alpha (Homo sapiens) (UniProt Q16665); experiment: ATG_HIF1a_CIS: Attagene CIS-FACTORIAL HepG2 Assay for human Hypoxia Inducible Factor 1 (HIF1A) (AID 2282951); conditions: HepG2 Attagene cis-factorial HIF1a reporter transcription; actives raise or lower the signal
Chain of Hypoxia-inducible factor 1-alpha (Homo sapiens) (Q16665 whole entry, looked up): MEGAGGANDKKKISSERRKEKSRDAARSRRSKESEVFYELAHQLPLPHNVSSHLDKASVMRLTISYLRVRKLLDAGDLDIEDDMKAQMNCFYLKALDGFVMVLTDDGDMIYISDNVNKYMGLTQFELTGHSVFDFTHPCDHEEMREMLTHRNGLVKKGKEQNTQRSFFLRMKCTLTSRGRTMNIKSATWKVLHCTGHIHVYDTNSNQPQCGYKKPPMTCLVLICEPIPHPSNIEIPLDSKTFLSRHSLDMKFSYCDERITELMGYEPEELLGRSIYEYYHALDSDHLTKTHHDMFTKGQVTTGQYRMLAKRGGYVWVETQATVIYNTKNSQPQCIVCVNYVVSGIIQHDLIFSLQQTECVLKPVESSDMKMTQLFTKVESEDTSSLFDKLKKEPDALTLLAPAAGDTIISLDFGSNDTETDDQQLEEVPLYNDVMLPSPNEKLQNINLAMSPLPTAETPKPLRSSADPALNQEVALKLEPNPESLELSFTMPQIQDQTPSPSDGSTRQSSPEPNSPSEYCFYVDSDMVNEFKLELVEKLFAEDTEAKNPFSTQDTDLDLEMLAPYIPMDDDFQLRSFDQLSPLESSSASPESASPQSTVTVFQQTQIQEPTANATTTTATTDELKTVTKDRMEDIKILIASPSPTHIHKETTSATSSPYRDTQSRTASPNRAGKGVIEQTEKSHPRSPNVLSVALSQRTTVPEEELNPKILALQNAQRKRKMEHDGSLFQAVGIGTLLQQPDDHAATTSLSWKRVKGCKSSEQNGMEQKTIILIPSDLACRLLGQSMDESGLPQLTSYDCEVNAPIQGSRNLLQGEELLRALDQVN
Procedure, shortened: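 Dosed 24 h, transfected HepG2 cells yielded total RNA whose reporter transcripts were RT-PCR-amplified and sized by capillary electrophoresis using fluorescent labelling; DMSO defined baseline, with gain and loss of signal both fitted.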

[7] = molecular target: Hepatocyte nuclear factor 6 (Homo sapiens) (UniProt Q9UBC0); experiment: ATG_HNF6_CIS: Attagene CIS-FACTORIAL HepG2 Assay for human Hepatocyte Nuclear Factor 6 (HNF6) (AID 2282952); conditions: HepG2 Attagene cis-factorial HNF6 reporter transcription; actives raise or lower the signal
Chain of Hepatocyte nuclear factor 6 (Homo sapiens) (Q9UBC0 whole entry, looked up, the tested form may be a part): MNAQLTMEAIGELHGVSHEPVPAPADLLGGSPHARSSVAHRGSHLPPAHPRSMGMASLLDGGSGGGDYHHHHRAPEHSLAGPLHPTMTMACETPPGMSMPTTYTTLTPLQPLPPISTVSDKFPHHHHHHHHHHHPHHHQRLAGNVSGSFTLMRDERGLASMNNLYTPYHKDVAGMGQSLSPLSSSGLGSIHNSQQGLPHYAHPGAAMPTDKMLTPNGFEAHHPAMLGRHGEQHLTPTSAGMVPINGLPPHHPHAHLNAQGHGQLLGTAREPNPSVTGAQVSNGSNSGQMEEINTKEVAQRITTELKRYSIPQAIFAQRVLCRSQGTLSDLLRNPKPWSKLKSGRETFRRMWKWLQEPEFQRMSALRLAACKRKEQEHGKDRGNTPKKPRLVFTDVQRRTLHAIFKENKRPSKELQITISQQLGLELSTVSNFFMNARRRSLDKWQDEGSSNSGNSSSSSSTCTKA
Procedure, shortened: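 First, HepG2 cells were transfected with the multiplexed cis reporter library and dosed with chemical for 24 h. Next, RNA was reverse-transcribed, PCR-amplified and fluorescently labelled. Finally, HpaI-digested fragments were read by capillary electrophoresis.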

[8] = molecular target: Heat shock factor protein 1 (Homo sapiens) (UniProt Q00613); experiment: ATG_HSE_CIS: Attagene CIS-FACTORIAL HepG2 Assay for human Heat Shock Transcription Factor 1 (HSE) (AID 2282953); conditions: HepG2 HSE cis-reporter, Attagene RNA transcription; actives raise or lower the signal
Chain of Heat shock factor protein 1 (Homo sapiens) (Q00613 whole entry, looked up): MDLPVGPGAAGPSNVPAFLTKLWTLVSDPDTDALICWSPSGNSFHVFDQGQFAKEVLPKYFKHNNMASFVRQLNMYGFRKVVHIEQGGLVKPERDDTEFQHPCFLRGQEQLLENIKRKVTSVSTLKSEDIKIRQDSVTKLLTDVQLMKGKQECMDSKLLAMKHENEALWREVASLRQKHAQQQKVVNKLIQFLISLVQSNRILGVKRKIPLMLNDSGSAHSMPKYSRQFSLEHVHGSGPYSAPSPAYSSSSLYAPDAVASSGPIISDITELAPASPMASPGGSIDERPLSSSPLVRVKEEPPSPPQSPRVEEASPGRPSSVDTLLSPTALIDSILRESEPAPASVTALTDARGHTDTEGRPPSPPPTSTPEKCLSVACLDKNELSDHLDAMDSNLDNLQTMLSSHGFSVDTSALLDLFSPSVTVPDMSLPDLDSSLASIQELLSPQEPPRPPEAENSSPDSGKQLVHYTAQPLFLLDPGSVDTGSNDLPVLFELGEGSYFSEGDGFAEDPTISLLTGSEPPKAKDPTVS
Procedure, shortened: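 HepG2 cells transfected with cis-promoter reporter units sensing endogenous transcription factor activity; reporter mRNA quantified 24 h post-dose by RT-PCR and capillary electrophoresis of 6-FAM-labelled products. Bidirectional fitting against DMSO.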

[9] = ATG_MRE_CIS: Attagene CIS-FACTORIAL HepG2 Assay for human Metal Responsive Element (MRE) (AID 2282954); conditions: HepG2 MRE cis-reporter transcription, Attagene multiplex; actives raise or lower the signal
Procedure, shortened: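 Endogenous MRE-dependent transcription read as reporter mRNA in transiently transfected human HepG2 cells at 24 h. RNA reverse-transcribed, PCR-amplified, labelled and resolved by capillary electrophoresis; gain or loss relative to DMSO.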

[10] = ATG_PBREM_CIS: Attagene CIS-FACTORIAL HepG2 Assay for human Phenobarbital-responsive Enhancer Module (PBREM) (AID 2282955); conditions: HepG2 PBREM cis-reporter, Attagene multiplexed transcription; actives raise or lower the signal
Procedure, shortened: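 Transfected liver-derived HepG2 cells exposed 24 h; PBREM reporter transcript quantified via RT-PCR and capillary electrophoresis, with activity in either direction referenced to DMSO.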

[11] = molecular target: Paired box protein Pax-6 (Homo sapiens) (UniProt P26367); experiment: ATG_Pax6_CIS: Attagene CIS-FACTORIAL HepG2 Assay for human Paired Box 6 (PAX6) (AID 2282956); conditions: HepG2 CIS-FACTORIAL PAX6 reporter transcription, RNA readout; actives raise or lower the signal
Chain of Paired box protein Pax-6 (Homo sapiens) (P26367 whole entry, looked up): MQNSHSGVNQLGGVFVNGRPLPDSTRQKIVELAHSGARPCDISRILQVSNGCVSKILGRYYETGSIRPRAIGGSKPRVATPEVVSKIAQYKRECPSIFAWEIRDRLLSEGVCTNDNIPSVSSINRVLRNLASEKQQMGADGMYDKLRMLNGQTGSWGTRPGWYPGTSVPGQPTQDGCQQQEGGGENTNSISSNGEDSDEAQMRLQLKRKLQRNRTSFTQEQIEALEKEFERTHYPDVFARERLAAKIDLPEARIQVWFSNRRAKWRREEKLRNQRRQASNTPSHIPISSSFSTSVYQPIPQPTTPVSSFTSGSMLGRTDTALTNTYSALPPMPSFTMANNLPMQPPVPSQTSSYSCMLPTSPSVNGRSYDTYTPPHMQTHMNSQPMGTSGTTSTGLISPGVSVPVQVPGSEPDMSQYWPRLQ
Procedure, shortened: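 Fluorescent RT-PCR products separated by capillary electrophoresis report PAX6-linked promoter mRNA in HepG2 cells 24 h post-dose. Curves fitted bidirectionally, DMSO as negative control.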

[12] = ATG_PXRE_CIS: Attagene CIS-FACTORIAL HepG2 Assay for human Pregnane X Receptor Element (PXRE) (AID 2282957); conditions: HepG2 Attagene CIS-FACTORIAL PXRE reporter, mRNA; actives raise or lower the signal
Procedure, shortened: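 After a 24 h chemical incubation, total RNA from transfected HepG2 cells was reverse-transcribed and reporter cDNA amplified, FAM-labeled, HpaI-digested and sized by capillary electrophoresis. DMSO served as baseline for bidirectional curve fitting.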

[13] = ATG_PPRE_CIS: Attagene CIS-FACTORIAL HepG2 Assay for human Peroxisome Proliferator-activated Response Element (PPRE) (AID 2282958); conditions: HepG2 PPRE cis-element reporter, Attagene transcription factor profiling; actives raise or lower the signal
Procedure, shortened: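 Measured endpoint: PPRE-controlled reporter mRNA, detected by RT-PCR and capillary electrophoresis fluorescence, from transiently transfected HepG2 cells 24 h after dosing. Curves fitted in both directions using DMSO baseline.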

[14] = ATG_RORE_CIS: Attagene CIS-FACTORIAL HepG2 Assay for human RAR-related Orphan Receptor Element (RORE) (AID 2282959); conditions: HepG2 Attagene cis-factorial RORE reporter, mRNA; actives raise or lower the signal
Procedure, shortened: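 Transiently transfected HepG2 reporter cells were treated 24 h. Reporter transcripts were detected by RT-PCR and capillary electrophoresis, with bidirectional fitting against DMSO.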

[15] = ATG_Sox_CIS: Attagene CIS-FACTORIAL HepG2 Assay for human SRY-box transcription factor (SOX) (AID 2282960); conditions: HepG2 Attagene cis-factorial SOX reporter, mRNA; actives raise or lower the signal
Procedure, shortened: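 Gain- or loss-of-signal endpoint, fitted bidirectionally with DMSO as negative control. Based on reporter mRNA from transfected HepG2 cells harvested 24 h post-treatment and quantified via RT-PCR and capillary electrophoresis.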

[16] = molecular target: Transcription factor Sp1 (Homo sapiens) (UniProt P08047); experiment: ATG_Sp1_CIS: Attagene CIS-FACTORIAL HepG2 Assay for human Specificity Protein 1 (Sp1) (AID 2282961); conditions: HepG2 Sp1 cis-reporter transcription, actives raise or lower the signal
Chain of Transcription factor Sp1 (Homo sapiens) (P08047 whole entry, looked up, the tested form may be a part): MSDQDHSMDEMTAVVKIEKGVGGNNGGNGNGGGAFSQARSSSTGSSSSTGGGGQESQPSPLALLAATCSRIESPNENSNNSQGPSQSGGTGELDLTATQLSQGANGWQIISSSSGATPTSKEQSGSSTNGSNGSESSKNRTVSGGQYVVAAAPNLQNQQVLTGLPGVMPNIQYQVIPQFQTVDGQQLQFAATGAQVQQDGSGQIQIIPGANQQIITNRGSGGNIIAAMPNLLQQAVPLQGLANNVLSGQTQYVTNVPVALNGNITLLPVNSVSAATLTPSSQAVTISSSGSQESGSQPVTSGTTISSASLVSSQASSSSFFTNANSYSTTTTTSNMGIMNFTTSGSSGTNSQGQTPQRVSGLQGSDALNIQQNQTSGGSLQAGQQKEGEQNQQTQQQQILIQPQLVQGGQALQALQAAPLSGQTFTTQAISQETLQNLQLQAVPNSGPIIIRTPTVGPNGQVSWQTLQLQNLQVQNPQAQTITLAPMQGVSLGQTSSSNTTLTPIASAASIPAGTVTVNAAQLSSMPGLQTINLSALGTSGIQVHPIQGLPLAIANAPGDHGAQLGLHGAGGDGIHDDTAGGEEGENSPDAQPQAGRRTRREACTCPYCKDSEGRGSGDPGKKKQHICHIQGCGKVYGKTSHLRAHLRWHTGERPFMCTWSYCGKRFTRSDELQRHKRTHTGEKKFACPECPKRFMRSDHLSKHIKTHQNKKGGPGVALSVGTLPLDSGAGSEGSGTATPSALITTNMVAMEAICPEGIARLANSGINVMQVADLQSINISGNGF
Procedure, shortened: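 Endpoint reflects endogenous Sp1 transcriptional activity, not an exogenous fusion protein: HepG2 cells with transfected cis-regulated reporters, 24 h dosing, RT-PCR/capillary electrophoresis mRNA read-out, DMSO-normalised bidirectional fit.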

[17] = ATG_SREBP_CIS: Attagene CIS-FACTORIAL HepG2 Assay for human Sterol Regulatory Element Binding (SREBP) (AID 2282962); conditions: HepG2 Attagene cis-factorial SREBP reporter, mRNA; actives raise or lower the signal
Procedure, shortened: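 Endogenous factor activity is measured in HepG2 through multiplexed reporter units under cis-element control. Following a 24 h incubation, reporter transcripts are reverse-transcribed, PCR-amplified and sized by capillary electrophoresis; activity is fitted in both directions relative to DMSO.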

[18] = ATG_TA_CIS: Attagene CIS-FACTORIAL HepG2 Assay for human TA Basal Promoter (AID 2282964); conditions: HepG2 Attagene CIS-factorial TA basal promoter reporter; actives raise or lower the signal
Procedure, shortened: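 HepG2 cells transiently transfected with multiple reporter units under cis promoter elements, reporting endogenous transcription factor activity; this endpoint tracks the TA basal promoter as background control. Reporter mRNA after 24 h dosing measured by RT-PCR/capillary electrophoresis; bidirectional fits versus DMSO.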

[19] = ATG_TCF_b_cat_CIS: Attagene CIS-FACTORIAL HepG2 Assay for human T-Cell-Factor with beta-catenin (TCF/b-cat) (AID 2282965); conditions: HepG2 TCF/beta-catenin cis-reporter transcription, actives raise or lower the signal
Procedure, shortened: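 Endogenous TCF/LEF activity read as reporter transcript level via RT-PCR and capillary electrophoresis fluorescence in transfected HepG2, 24 h exposure; gain or loss of signal fitted against DMSO controls.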

[20] = molecular target: Signal transducer and activator of transcription 3 (Homo sapiens) (UniProt P40763); experiment: ATG_STAT3_CIS: Attagene CIS-FACTORIAL HepG2 Assay for human Signal Transducer and Activator of Transcription 3 (STAT3) (AID 2282963); conditions: HepG2, Attagene cis-factorial STAT3 reporter transcription; actives raise or lower the signal
Chain of Signal transducer and activator of transcription 3 (Homo sapiens) (P40763 whole entry, looked up): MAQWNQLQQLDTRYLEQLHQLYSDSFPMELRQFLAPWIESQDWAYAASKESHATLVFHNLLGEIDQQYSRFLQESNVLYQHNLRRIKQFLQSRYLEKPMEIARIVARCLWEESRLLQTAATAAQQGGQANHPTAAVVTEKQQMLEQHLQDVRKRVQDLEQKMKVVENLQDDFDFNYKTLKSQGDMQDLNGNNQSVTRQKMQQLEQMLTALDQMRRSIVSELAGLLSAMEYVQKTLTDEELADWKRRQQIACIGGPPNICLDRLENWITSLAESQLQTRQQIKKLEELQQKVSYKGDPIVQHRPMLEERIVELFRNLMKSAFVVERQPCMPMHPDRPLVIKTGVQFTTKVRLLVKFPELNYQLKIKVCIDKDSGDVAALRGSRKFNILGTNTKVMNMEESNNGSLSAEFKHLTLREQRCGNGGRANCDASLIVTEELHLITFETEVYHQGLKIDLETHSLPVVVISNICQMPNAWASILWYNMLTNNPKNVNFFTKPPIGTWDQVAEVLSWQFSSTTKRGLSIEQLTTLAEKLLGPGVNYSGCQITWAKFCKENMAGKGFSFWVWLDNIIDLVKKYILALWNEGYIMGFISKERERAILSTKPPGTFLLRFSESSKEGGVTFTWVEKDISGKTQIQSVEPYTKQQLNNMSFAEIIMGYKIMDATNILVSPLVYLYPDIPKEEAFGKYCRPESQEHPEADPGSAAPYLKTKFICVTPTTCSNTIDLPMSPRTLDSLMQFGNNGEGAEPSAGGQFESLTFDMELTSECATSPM
Procedure, shortened: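 Readout is reporter transcript quantified by RT-PCR and capillary electrophoresis, with 6-FAM primer extension and HpaI digestion. Total RNA is taken 24 h after dosing transiently transfected HepG2 carrying cis-regulated reporter units. Bidirectional fit against DMSO.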

Measured: AC50

CCCCC(CC)COP(=O)(OCC(CC)CCCC)OCC(CC)CCCC (configuration not stated)
active: [12] 0.339 µM
not listed: [20]
inactive: all other assays above

Cc1cc(SC2=C(O)C[C@@](CCc3ccc(N)cc3)(C(C)C)OC2=O)c(C(C)(C)C)cc1CO
active: [12] 1.55 µM | [13] 57.6 µM | [16] 29.1 µM
not listed: [10] | [19] | [20]
inactive: all other assays above

CN(C)CCCN(C)CCCN(C)C
active: [12] 25.6 µM
not listed: [10] | [19] | [20]
inactive: all other assays above

NC1CCCCC1
not listed: [1] | [2] | [19] | [20]
inactive: all other assays above

CCCCOC(=O)CCCCC(=O)OCCCC
active: [2] 178 µM
not listed: [1] | [10] | [20]
inactive: all other assays above

C/C=C/C=C/C(=O)O
active: [12] 36.7 µM
inactive: [3] | [4] | [5] | [6] | [7] | [8] | [9] | [10] | [11] | [12] | [13] | [14] | [15] | [16] | [17] | [18] | [19]

Oc1ccccc1O
active: [14] 23.2 µM
not listed: [1] | [6]
inactive: all other assays above
